Test results from the supplement of paper PMC6411743.
± gives the standard deviation of the averaged measurements. Targets with the largest changes are over-represented here; the source holds about 5,400 in all.

Target: T1, UniProt Q13188|Q13188-2
T1 sequence (whole entry): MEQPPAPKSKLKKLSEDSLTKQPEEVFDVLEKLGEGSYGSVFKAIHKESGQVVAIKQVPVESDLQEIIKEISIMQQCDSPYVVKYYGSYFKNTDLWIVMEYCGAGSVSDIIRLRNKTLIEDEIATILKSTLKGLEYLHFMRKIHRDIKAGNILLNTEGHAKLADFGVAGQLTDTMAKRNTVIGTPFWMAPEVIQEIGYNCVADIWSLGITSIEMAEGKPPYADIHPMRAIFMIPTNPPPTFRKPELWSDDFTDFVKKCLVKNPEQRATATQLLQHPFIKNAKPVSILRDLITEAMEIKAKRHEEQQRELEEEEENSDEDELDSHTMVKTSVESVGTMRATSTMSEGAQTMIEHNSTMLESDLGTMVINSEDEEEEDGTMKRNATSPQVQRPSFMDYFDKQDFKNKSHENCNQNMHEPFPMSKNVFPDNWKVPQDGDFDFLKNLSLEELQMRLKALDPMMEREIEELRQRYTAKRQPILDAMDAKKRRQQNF
Assay: NP40-soluble protein abundance relative to vehicle (solubility fold change) (ratio); higher = more soluble protein in presence of GTP
Description: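 Solubility proteome profiling in Jurkat crude lysate. Lysate was treated with Mg-GTP (0.1-10 mM) for 10 min at room temperature and 3 min at 37 °C, then solubilised with 0.8% NP40 and benzonase, followed by ultracentrifugation. Proteins were quantified by TMT10 LC-MS/MS; the value is the NP40-soluble abundance relative to the NP40-processed vehicle, from 3 independent experiments.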

Nc1nc2c(ncn2[C@@H]2O[C@H](COP(=O)(O)OP(=O)(O)OP(=O)(O)O)[C@@H](O)[C@H]2O)c(=O)[nH]1 [guanosine triphosphate]
NP40-soluble protein abundance (concentration: 0.1mM): 0.978 ± 0.064 | NP40-soluble protein abundance (concentration: 0.5mM): 0.985 ± 0.036 | NP40-soluble protein abundance (concentration: 1mM): 0.98 ± 0.057 | NP40-soluble protein abundance (concentration: 2mM): 0.982 ± 0.048 | NP40-soluble protein abundance (concentration: 4mM): 0.96 ± 0.049 | NP40-soluble protein abundance (concentration: 6mM): 0.948 ± 0.052 | NP40-soluble protein abundance (concentration: 8mM): 0.972 ± 0.071 | NP40-soluble protein abundance (concentration: 10mM): 0.973 ± 0.088
